{
  "source": "PubChem BioAssay",
  "note": "Values without a mark were called inactive. The rule behind the calls is not given here.",
  "data": [
    {"biological_target": "Pantothenate synthetase (Mycobacterium tuberculosis (strain ATCC 25618 / H37Rv)) (UniProt P9WIL5)", "sequence (P9WIL5 whole entry, looked up)": "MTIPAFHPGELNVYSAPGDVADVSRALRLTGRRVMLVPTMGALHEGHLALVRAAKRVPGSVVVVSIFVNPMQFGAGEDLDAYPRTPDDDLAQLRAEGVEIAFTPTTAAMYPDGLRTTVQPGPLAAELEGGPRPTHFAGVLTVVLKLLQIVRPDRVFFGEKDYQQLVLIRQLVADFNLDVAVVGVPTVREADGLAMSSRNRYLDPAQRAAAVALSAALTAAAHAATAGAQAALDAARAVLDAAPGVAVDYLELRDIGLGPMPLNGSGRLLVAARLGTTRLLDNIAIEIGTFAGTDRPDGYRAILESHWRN", "assay": "Coupled enzyme confirmation of inhibitors against recombinant Mtb PanC (AID 375);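 note: 0% = full reaction with vehicle and 100% = no enzyme background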", "conditions": "coupled enzyme assay; at 10 µM, active compounds read high", "units": {"inhibition": "%"}, "values": [
      {"smiles": "CC(=O)N1CCc2cc(S(=O)(=O)NCCC3=CCCCC3)ccc21", "inhibition": 2},
      {"smiles": "Cn1c(=O)c2c(ncn2CCO)n(C)c1=O", "inhibition": 1},
      {"smiles": "COc1cc2c(c(OC)c1)C(c1ccncc1)CC(=O)N2", "note": "(stereo not given)", "inhibition": 0},
      {"smiles": "CC1CCCN(C(=O)CN2C(=O)c3ccccc3C2=O)C1", "note": "(stereo not given)", "inhibition": 3},
      {"smiles": "O=C(Cc1ccc(Br)cc1)N1CCCCCC1", "inhibition": 1},
      {"smiles": "COC(=O)c1nn(-c2ccc(-c3ccccc3)cc2)cc1O", "inhibition": 0},
      {"smiles": "C=CCn1c(COc2ccccc2)nnc1SCC(=O)C(C)(C)C", "inhibition": 0},
      {"smiles": "O=C(CCC1COc2ccccc2O1)NCC1COc2ccccc2O1", "note": "(stereo not given)", "inhibition": 0},
      {"smiles": "COC(=O)c1ccccc1NC(=O)c1ccc(-c2ccccc2F)o1", "inhibition": 0},
      {"smiles": "COC(=O)c1ccc(NC(=O)C2C3CCC(C3)C2C(=O)O)cc1", "note": "(stereo not given)", "inhibition": 0},
      {"smiles": "COCCn1nnnc1C(c1ccccc1OC)N1CCc2ccccc2C1", "note": "(stereo not given)", "inhibition": 0},
      {"smiles": "O=C(NCc1cccnc1)C1CCCN(S(=O)(=O)c2ccc(Cl)cc2)C1", "note": "(stereo not given)", "inhibition": 2},
      {"smiles": "O=C(OCC#CCSc1nnc(-c2ccncc2)o1)c1cccs1", "inhibition": 0},
      {"smiles": "O=S(=O)(c1ccc2c(c1)OCCO2)N(Cc1ccc(F)cc1)Cc1nnc(-c2cccs2)o1", "inhibition": 5},
      {"smiles": "O=C(NCCCN1CCN(Cc2ccccc2)CC1)C1CCN(c2nnc(-n3cccc3)s2)CC1", "inhibition": 0},
      {"smiles": "Cc1cccc(-n2ncc3c(N4CCC5(CC4)OCCO5)ncnc32)c1", "inhibition": 7},
      {"smiles": "CCc1nnc(NC(=O)c2ccc(COc3ccccc3)o2)s1", "inhibition": 6},
      {"smiles": "CN(C)c1ccc(-c2nn3c(-c4ccc(Cl)cc4Cl)nnc3s2)cc1", "inhibition": 9},
      {"smiles": "O=C(CN1C(=O)CCSc2ccccc21)Nc1ccc2c(c1)OCO2", "inhibition": 2},
      {"smiles": "O=C(CN1CCOCC1)Nc1cccc(C(=O)Nc2cccc(C(F)(F)F)c2)c1", "inhibition": 2},
      {"smiles": "CCOC(=O)Cn1ncc(-c2ccccc2)c1N", "inhibition": 6},
      {"smiles": "Cc1cc(C)c2c(n1)sc1c(N3CCOCC3)ncnc12", "inhibition": 5},
      {"smiles": "Nc1nc(-c2ccc(Cl)cc2)nn1C(=O)c1cccnc1", "inhibition": 0},
      {"smiles": "Cc1nc2sc(C(c3ccc(Br)cc3)N3CC(C)OC(C)C3)c(O)n2n1", "note": "(stereo not given)", "inhibition": 0},
      {"smiles": "CCOc1ccccc1N1CCN(S(=O)(=O)c2cccc3nsnc23)CC1", "inhibition": 0},
      {"smiles": "N#Cc1c2n(c(=O)[nH]c1=O)CCCCC2", "inhibition": 0},
      {"smiles": "CC(=O)Nc1c(-c2ccc(F)cc2)nc2ccccn12", "inhibition": 0},
      {"smiles": "Cc1noc(C)c1CSc1nc2ccccc2s1", "inhibition": 2},
      {"smiles": "Cc1cc(=O)n2[nH]c(-c3ccc(Cl)cc3)cc2n1", "inhibition": 0},
      {"smiles": "COc1cc(-c2noc(-c3cccc(Cl)c3)n2)cc(OC)c1OC", "inhibition": 0},
      {"smiles": "Cc1ccc(NC(=O)CSc2nnc(-c3cnccn3)n2Cc2ccco2)cc1C", "inhibition": 0},
      {"smiles": "CCOC(=O)C1=C(C)Nc2ncnn2C1c1ccccc1F", "note": "(stereo not given)", "inhibition": 6},
      {"smiles": "Cn1c(=O)n(Cc2ccc(F)cc2)c(=O)c2c1nc1n2CCCN1Cc1ccccc1", "inhibition": 0},
      {"smiles": "C=CCOc1ccccc1/C=c1\\sc2nc(=O)c(C)nn2c1=O", "inhibition": 0},
      {"smiles": "Cc1nc2sccn2c(=O)c1CCN1CCC(=C(c2ccccc2)c2ccc(F)cc2)CC1", "inhibition": 3},
      {"smiles": "CCOc1ccccc1NC(=O)C1CCCN(S(=O)(=O)c2cccc3cccnc23)C1", "note": "(stereo not given)", "inhibition": 6},
      {"smiles": "CCc1ccc2oc(-c3cc(N)ccc3Cl)nc2c1", "inhibition": 2},
      {"smiles": "Cn1c(SCCN2CCCCC2)nnc1-c1ccccc1Br", "inhibition": 0},
      {"smiles": "Cn1c(=O)c2c(nc(CN3CCN(Cc4ccccc4)CC3)n2Cc2cccc(Cl)c2)n(C)c1=O", "inhibition": 0},
      {"smiles": "Cc1ccc(NC(=O)CNc2cccc(C)c2C)c(C)c1", "inhibition": 0}
    ]}
  ]
}
